Compounds with a hit are over-represented: about 2.4% of the library has one in this group of screens.
D2 PAM-1 = positively modulates the human D2 dopamine receptor allosterically | P14416 | actives 0.34% (n = 340,000) | AID 485347 | potentiation, % at 10 µM | HEK293 T-REx D2, calcium flux, EC20 dopamine potentiation;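 active = potentiation over 3 SD above the plate norm, cut at about 30% in these data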; also: 0% is about no effect
Target sequence (P14416 whole entry, looked up): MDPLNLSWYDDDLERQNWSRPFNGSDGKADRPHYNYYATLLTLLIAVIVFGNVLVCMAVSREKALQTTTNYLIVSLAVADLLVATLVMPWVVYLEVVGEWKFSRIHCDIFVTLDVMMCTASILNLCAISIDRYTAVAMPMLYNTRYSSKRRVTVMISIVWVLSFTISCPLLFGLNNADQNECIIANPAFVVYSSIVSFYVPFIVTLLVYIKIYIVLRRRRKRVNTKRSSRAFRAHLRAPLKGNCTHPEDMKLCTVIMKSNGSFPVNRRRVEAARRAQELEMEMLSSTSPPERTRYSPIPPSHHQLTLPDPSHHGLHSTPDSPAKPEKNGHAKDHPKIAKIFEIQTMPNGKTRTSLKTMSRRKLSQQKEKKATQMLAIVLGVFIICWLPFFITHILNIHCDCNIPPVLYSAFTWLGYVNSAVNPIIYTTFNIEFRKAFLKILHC
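Using a no-wash calcium dye in inducible, force-coupled HEK293 Trex cells expressing D2, we tracked fluorescence each second for 180 s after compound, then for 180 s after EC20 dopamine to detect augmented signalling.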
D2 ag-1 = agonists of human D2 dopamine receptor (beta-arrestin); P14416; DiscoveRx PathHunter D2 beta-arrestin, luminescence, 90 min; 100% = 57 uM dopamine signal; activation, % (test concentration not listed); actives 0.084% (n = 360,000); AID 624465; in the data active = activation above about 40%
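Agonist mode: compounds alone added to overnight-plated D2 PathHunter cells for 90 min at 37 C, with 57 uM final dopamine (EC100) defining full response. Beta-arrestin recruitment detected by chemiluminescent reagent, read after 1 h at ambient temperature.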
D2 ag-2 = D2 dopamine receptor (human) agonism. P14416. HEK293 T-REx D2 cells, calcium flux agonist mode. activation, % at 2 µM. actives 0.53% (n = 340,000);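 active = activation over 3 SD above normal in the single-dose calcium agonist read, cut at about 30% in these data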; also: 0% is about no effect
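In this primary screen, compounds producing a positive calcium signal within 180 s of addition to tetracycline-induced, force-coupled HEK293 Trex D2 cells are flagged; cells are dye-loaded with a no-wash calcium kit beforehand.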
D2 antagonist = antagonizes the human D2 dopamine receptor; inhibition, % at 10 µM; actives 2% (n = 340,000); P14416; HEK293 TREx D2 cells, calcium flux, dopamine EC80; in the data active = inhibition above about 30%; inactive = below that, where a call was filed; also: 0% is about no effect
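Calcium flux kinetic readout in an inducible HEK293 TREx D2 line plated overnight at 30 C. After 180 s compound exposure, an EC80 dopamine challenge follows with another 180 s kinetic read to detect antagonism.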
D2 PAM-2 = human D2 receptor positive allosteric modulation | P14416 | DiscoveRx D2 beta-arrestin cells, luminescence, 90 min; 100% = 57 uM dopamine signal | potentiation, % (test concentration not listed) | actives 0.23% (n = 360,000) | AID 624464; in the data active = potentiation above about 50%
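PathHunter beta-arrestin assay in DiscoveRx D2 cells. Compounds were added with an EC20 of dopamine (50 nM final) for 90 min at 37 deg C. Luminescence was read 1 h after detection reagent, with 57 uM dopamine as the EC100 control.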
Starred values were filed as active, the others as inactive; . = not tested or not shown.

SMILES | D2 PAM-1 | D2 ag-1 | D2 ag-2 | D2 antagonist | D2 PAM-2
O=C1CN(C(=O)COc2ccc(F)cc2Cl)c2ccccc2N1 | 2 | 0 | 0 | 15 | 6
O=C(NC1CCCC1)c1ccc2c(=O)n(Cc3ccccc3)c(SCc3cccc(F)c3)nc2c1 | 1 | . | 0 | . | .
COc1ccc(-c2csc(C3=C(O)CN(Cc4ccc(Cl)cc4)C3=N)n2)cc1OC | -18 | 1 | 1 | 74* | -21
Cc1nc2n(c(=O)c1CCN1CCC(c3noc4cc(F)ccc34)CC1)CCCC2 | . | . | . | 86* | .
COc1cc(C(C)=O)ccc1OCC(O)CN1CCN(c2ccc(C)cc2C)CC1 (stereo not drawn) | -20 | -2 | -2 | 4 | -14
O=C(NC1CCN(Cc2ccc(Cl)cc2)CC1)c1cn(-c2ccccc2)nc1-c1cccnc1 | -34 | -2 | -2 | 74* | -3
NC(=S)NNC(=O)C12CC3CC(CC(C3)C1)C2 | -13 | -1 | 62* | 44* | -3
Cc1ccc(CN2CCSc3ccc(C(=O)NC4CCN(Cc5ccccc5)CC4)cc32)cc1 | . | -5 | 0 | 74* | -13
COc1cc(CNC2CCCC2)c(Br)cc1OC1CCCC1 | -20 | -18 | 1 | -3 | -21
O=C(c1ccc(Br)cc1)c1coc2ccc(O)cc12 | . | 1 | . | . | 5
COCCCNC(=O)c1nn(-c2ccc(C)cc2)c(=O)n(C)c1=O | 7 | . | 0 | . | .
Cc1cc(Br)ccc1NC(=O)C1CCN(S(=O)(=O)c2cccc3nsnc23)CC1 | 24 | . | 1 | . | .
O=c1c2ccccc2ncn1Cc1ccccc1 | 14 | 0 | 0 | 12 | -5
COc1ccc(C)cc1S(=O)(=O)N(C)CC(=O)NCc1ccncc1 | 8 | -1 | 0 | 33* | -2
O=C(COC(=O)CC1SC(N2CCCC2)=NC1=O)Nc1ccc(Br)cc1 (stereo not drawn) | 6 | -4 | -1 | 31* | -13
CCCOc1cc(C)c(Cl)cc1S(=O)(=O)N(CC)CC | 3 | -5 | -1 | 7 | -22
COc1ccc(O)c(/C=N/NC(=O)CCC(=O)Nc2cccc(C)c2)c1 | -6 | -3 | 0 | -5 | -7
O=C(c1cc2ccccc2o1)N1CCOCC1 | -13 | -3 | 0 | 2 | -16
C=CCOc1ccc(C=Nc2ccc(OC)cc2)c(O)c1 | 48* | 2 | 0 | -6 | 2
Cc1ccc(NC2=Nc3ccccc3CC2)cc1 | -27 | -5 | 1 | 61* | -56
CSCCC(C(=O)Nc1c(C)cccc1C)N1CCN(c2ccc(C(F)(F)F)cn2)CC1 (stereo not drawn) | . | -3 | . | . | -1
CN(c1ccccc1)S(=O)(=O)c1ccc(Cl)c(C(=O)NC2=NCCS2)c1 | 31* | 3 | -1 | -11 | 8
Clc1ccc(CN2CCC(c3ccccc3)CC2)cc1 | -26 | 1 | -1 | 85* | -55
COCCn1c(SCC#N)nnc1-c1ccc(OC)cc1 | -20 | 2 | -1 | 55* | -5
CCOc1cccc2cc(-c3nc4sc5c(c4c(=O)[nH]3)CCC(C(C)(C)C)C5)c(=O)oc12 (stereo not drawn) | 10 | . | -1 | . | .
Cc1cccc(-c2nnc(SCCC(=O)O)o2)c1 | 3 | . | . | . | .
O=C1OCC2OC(O)C(O)C(O)C2OC(=O)c2cc(O)c(O)c(O)c2-c2c(O)c(O)c3oc(=O)c4c(c(O)c(O)c5oc(=O)c2c3c54)-c2c1cc(O)c(O)c2O (stereo not drawn) | 0 | . | -1 | 22 | .
O=C(COC(=O)C1(c2ccccc2)CC1)N1CCN(c2ccc(F)cc2)CC1 | 15 | -1 | 0 | 35* | -11
CCc1ccc(N2CC(c3nc4ccccc4n3Cc3ccccc3C)CC2=O)cc1 (stereo not drawn) | -12 | . | . | . | .

High-throughput results from PubChem.
